Data taken from PubChem BioAssay AID518 (Sanford-Burnham Center for Chemical Genomics, 2006).
About 55 (0.09%) of roughly 64,000 compounds were called active. A selection follows. Unmarked numbers belong to inactive results. How the calls were made is not given here.

Each compound was assayed against Alkaline phosphatase, tissue-nonspecific isozyme (Homo sapiens) (UniProt P05186) (assay: inhibition of tissue-nonspecific alkaline phosphatase – biochemical, luminescent (AID 518;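 further: plate controls were vehicle for no effect and reference inhibitor for full effect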)). Conditions: purified TNAP enzyme, luminescent substrate readout; at 20 µM; stronger effect = higher value.
Chain of Alkaline phosphatase, tissue-nonspecific isozyme (Homo sapiens) (P05186 whole entry, looked up): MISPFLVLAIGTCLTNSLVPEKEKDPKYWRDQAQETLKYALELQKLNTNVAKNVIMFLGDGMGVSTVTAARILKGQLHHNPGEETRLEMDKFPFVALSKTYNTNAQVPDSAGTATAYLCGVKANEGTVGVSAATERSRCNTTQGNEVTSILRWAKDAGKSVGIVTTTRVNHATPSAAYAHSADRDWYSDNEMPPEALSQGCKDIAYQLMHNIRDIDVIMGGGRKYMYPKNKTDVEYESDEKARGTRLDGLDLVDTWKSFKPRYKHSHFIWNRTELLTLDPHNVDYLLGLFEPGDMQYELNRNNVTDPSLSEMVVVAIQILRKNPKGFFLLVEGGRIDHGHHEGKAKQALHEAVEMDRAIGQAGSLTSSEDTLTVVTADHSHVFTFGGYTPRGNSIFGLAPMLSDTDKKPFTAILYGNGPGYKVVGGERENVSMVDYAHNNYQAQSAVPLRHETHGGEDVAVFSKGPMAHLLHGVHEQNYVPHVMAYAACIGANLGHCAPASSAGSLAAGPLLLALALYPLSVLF
`Cc1ccc(N(CC(=O)N2CCN(c3ccc(F)cc3)CC2)S(=O)(=O)c2c(C)nn(C)c2C)cc1` showed an inhibition of 8.6%.
Compound `O=C(c1ccc(Cl)cc1)N1CCC(c2nc(-c3cccs3)no2)CC1` has an inhibition of 13.1%.
For `CCC(CC)C(=O)NCCNC(=O)C(CC)CC`, the inhibition was 10.5%.
`Cc1ccc(OCC(=O)N2CCN(C(=O)CCC3CCCC3)CC2)cc1` was tested, and the inhibition was 6.3%.
`Cc1cc2c(c(=O)n1CCN(C)C)C(c1ccccc1Br)C(C#N)=C(N)O2` (configuration not stated) showed an inhibition of 9.3%.
`COCCNC(=O)Nc1ccc2c(c1)N(C)C(=O)CS2` gave an inhibition of 1.5%.
`O=C(c1cc2ccccn2n1)N1CCN(Cc2ccccc2)CC1` gave an inhibition of 2.9%.
`Cc1onc(-c2ccccc2Cl)c1C(=O)Nc1ccc(-c2cn3cccnc3n2)cc1` showed an inhibition of 4.9%.
In the case of `CCOC(=O)CN1CC23C=CC(O2)C(C(=O)O)C3C1=O` (configuration not stated), the inhibition is reported as 5.4%.
`O=C(CSc1nnc(-c2cccnc2)n1-c1ccccc1)Nc1ccccn1` was tested, and the inhibition was 2.6%.
`COc1ccc(OC)c(S(=O)(=O)NC2CCN(Cc3ccccc3)CC2)c1` was tested, and the inhibition was 6.7%.
For `CC(C)(C)n1ncc2c(=O)n(CC(=O)N3CCCc4ccccc43)cnc21`, the inhibition was 4%.
In the case of `COc1ccc(-c2nnc(SCC(=O)N3CCOCC3)o2)cc1`, the inhibition is reported as 3.7%.
For `Cc1nn(Cc2ccccc2)c(C)c1CCC(=O)O`, the inhibition was 7.6%.
Work on `N#Cc1ccccc1NC(=O)c1ccccc1OCC(=O)NCc1ccco1` yielded an inhibition of 7%.
In the case of `COC(=O)c1ccc(NC(=O)COc2ccc(S(=O)(=O)NC(C)C)cc2)cc1`, the inhibition is reported as -1.4%.
Work on `O=C1CC(c2ccco2)Cc2nc(N3CCN(Cc4ccc5c(c4)OCO5)CC3)ncc21` (configuration not stated) yielded an inhibition of 10.2%.
`Cc1noc(C)c1S(=O)(=O)N1CCC(C(=O)N(C)Cc2ccccc2)CC1` gave an inhibition of -0.3%.
`CN(Cc1ccccc1)Cc1c(F)cccc1F` was tested, and the inhibition was 5.6%.
`CN1C(=O)CS(=O)c2ccc(C(=O)NC3CC3)cc21` (configuration not stated) was tested, and the inhibition was 10%.
In the case of `CCc1c(C)nc2ncnn2c1N1CCC(C(=O)NCc2cccc(OC)c2)CC1`, the inhibition is reported as 13%.
Work on `Cc1ccc(NC(=O)C2CCCN2S(=O)(=O)c2ccc3c(c2)CCC(=O)N3)cc1Cl` (configuration not stated) yielded an inhibition of 9%.
`N#Cc1cc(Sc2ccccn2)c(Sc2ccccn2)cc1C#N` was tested, and the inhibition was 10.6%.
`CC(=O)Nc1nc2ccccc2n1CCOc1ccccc1` was tested, and the inhibition was 4.8%.
`O=C(C1CCCN(S(=O)(=O)c2cccc3cccnc23)C1)N1CCN(c2ccc(F)cc2)CC1` (configuration not stated) gave an inhibition of 14.6%.
Compound `O=c1c2ccccc2nc(SCc2nnc(-c3ccccc3)o2)n1-c1ccccc1` has an inhibition of 3.6%.
In the case of `O=C(O)c1ccc(S(=O)(=O)c2ccccc2)cc1`, the inhibition is reported as 8.6%.
Work on `CC(=O)C(Sc1nc(-c2ccco2)nc2c1c(=O)n(C)c(=O)n2C)C(=O)N(C)C` (configuration not stated) yielded an inhibition of 6%.
For `COc1cccc(N2CCN(C3CC(=O)N(c4ccc(F)c(Cl)c4)C3=O)CC2)c1` (configuration not stated), the inhibition was 7.6%.
`O=C(c1ccc(-c2ccccc2)cc1)N1CCN(c2nc3ccccc3o2)CC1` showed an inhibition of -3.8%.
In the case of `COc1cc(/C=N/n2cnnc2)ccc1OCCOc1ccccc1`, the inhibition is reported as 2.9%.
Compound `COc1ccc(OCc2nc(C#N)c(N3CCN(c4ccc(OC)cc4)CC3)o2)cc1` has an inhibition of 16.1%.
Compound `O=S(=O)(NCCc1cn2ccccc2n1)c1cccs1` has an inhibition of 1.2%.
`CC(=O)N1CCC(N(C(=O)Nc2ccc(C)c(C)c2)C2CCCC2)CC1` was tested, and the inhibition was 6.3%.
Work on `CC1Cc2ccccc2N1C(=O)C1CCCN(S(=O)(=O)c2cccc3nsnc23)C1` (configuration not stated) yielded an inhibition of 15.5%.
`O=C(CSCc1ccccc1)N1CCN(c2ccc(F)cc2)CC1` was tested, and the inhibition was 5.6%.
`CSc1nc2c(c(=O)[nH]c(=O)n2C)n1C/C=C(\C)Cl` showed an inhibition of 11.8%.
Compound `O=C(Cn1ncc2c1-c1ccccc1OC2)N1CCN(c2ccccn2)CC1` has an inhibition of 16.3%.
With `Cn1c(SCC(=O)N2CCOCC2)nnc1-c1ccccc1` the inhibition was 3.9%.
With `CCOc1cccc(-c2nnc3sc(-c4cc(OC)c(OC)cc4OC)nn23)c1` the inhibition was 8.9%.
With `CC(NC(=O)C(c1ccccc1)c1ccccc1)C(=O)O` (configuration not stated) the inhibition was 10%.
With `CN(CC(=O)NCCC1=CCCCC1)S(=O)(=O)c1ccc2c(c1)CCC(=O)N2` the inhibition was 6.5%.
In the case of `Cc1csc(NC(=O)CSc2nnc(-c3ccncc3)o2)n1`, the inhibition is reported as 13.3%.
For `Cc1ccc(-c2nc(CS(=O)(=O)CC(=O)N3CC(C)CC(C)C3)c(C)o2)cc1` (configuration not stated), the inhibition was 2.5%.
For `CCC1(c2ccc(F)cc2)NC(=O)N(CC(=O)c2ccc[nH]2)C1=O` (configuration not stated), the inhibition was 11.1%.
Work on `Cc1ccc(-n2c(SCC(N)=O)nnc2-c2ccccn2)cc1` yielded an inhibition of 5.9%.
With `Cc1nc(CN2CCN(C(=O)c3ccc(Br)cc3)CC2)cs1` the inhibition was 8.9%.
Work on `CC1(C)CC(=O)C2=C(C1)N(CC1CCCO1)C(=O)NC2(C(F)(F)F)C(F)(F)F` (configuration not stated) yielded an inhibition of 7.8%.
In the case of `COc1cc(/C=N/n2cnnc2)ccc1OCC(=O)N1CCOCC1`, the inhibition is reported as 9.7%.
With `Cc1cc(C(=O)CSc2nncs2)c(C)n1-c1c(C)n(C)n(-c2ccccc2)c1=O` the inhibition was 6.8%.
`COc1ccc(NC(=O)CSc2nnc(Cc3cccn3C)n2CCc2ccccc2)cc1OC` showed an inhibition of 21.5%.
Compound `Cc1oc(CC(C)C)cc1C(=O)Nc1ccc(C(=O)O)cc1` has an inhibition of -1.6%.
For `C=CCn1c(COc2ccccc2)nnc1SCc1ccc(C#N)cc1`, the inhibition was 5%.
`O=C1C2CCCN2C(c2ccccc2)N1c1cccc(Cl)c1` (configuration not stated) was tested, and the inhibition was 2.8%.
`COc1ccc(-c2ccc(-c3noc(-c4ccccc4C)n3)c(OC)n2)cc1` showed an inhibition of 6.5%.
Compound `CCCCn1c(Cl)nc2c1c(=O)n(C)c(=O)n2C` has an inhibition of 13.4%.
For `CCOc1ccc(S(=O)(=O)Nc2nc3ccccc3nc2N2CCN(C)CC2)cc1`, the inhibition was 0.5%.
With `O=C(c1cccnc1)N1CCN(C(=O)c2cccs2)CC1` the inhibition was 4.7%.
For `Cc1ccc(CC(=O)Nc2cccc(C)n2)cc1`, the inhibition was 6%.
With `C=CCOC(=O)CCCC(=O)NC1CCCCC1` the inhibition was 3.4%.
With `CCOC(=O)C1Cc2cc3c(cc2C1=O)CC(C(=O)OCC)C3=O` (configuration not stated) the inhibition was 8.4%.
With `CN(c1cccc(NC(=O)c2ccccc2N(C)S(C)(=O)=O)c1)S(C)(=O)=O` the inhibition was 14.3%.
`O=C(NCCCN1CCCC1)C1CCC(=O)N1C1CCCCC1` (configuration not stated) gave an inhibition of 7.6%.
With `N#Cc1ccc(Sc2nc3ccccc3[nH]2)cc1C#N` the inhibition was 0.3%.
`CC(C)Sc1nnc(NC(=O)C2CC2)s1` was tested, and the inhibition was -0.5%.
In the case of `O=C(Nc1cccnc1)c1c(O)c2cccc3c2n(c1=O)CC3`, the inhibition is reported as 5.4%.
Work on `COc1ccc(CN2CCC(C(=O)N(C)CCc3ccc(OC)c(OC)c3)CC2)c(OC)c1` yielded an inhibition of 14%.
With `O=C(NC1CCCCC1)c1ccc(Br)o1` the inhibition was 9%.
With `CC12CN3CC(C)(CN(C1)C3c1ccccc1Cl)C2O` (configuration not stated) the inhibition was 3.8%.
Compound `O=C(NCCc1csc(-c2ccccc2)n1)c1cccs1` has an inhibition of 9.4%.
`Cc1cc(NC(=O)c2cccc(S(=O)(=O)N3CCCCCC3)c2)n(-c2ccccn2)n1` gave an inhibition of -5.7%.
`CCOC(=O)C1CCN(C(=O)COC(=O)CCOc2ccc(C)cc2)CC1` was tested, and the inhibition was 7.4%.
Work on `CCOc1ccc(C(=O)CN2CCN(S(=O)(=O)c3ccc(Cl)cc3)CC2)cc1` yielded an inhibition of 4.9%.
`COc1ccc(C(C)=O)cc1CSc1nnc(C)s1` was tested, and the inhibition was 7%.
For `CC(=O)c1cccc(NC(=O)c2cccc(S(=O)(=O)N(C)C)c2)c1`, the inhibition was 6.3%.
`c1ccc2c(c1)CNc1ccccc1C2` showed an inhibition of 5%.
Compound `COc1ccc(-n2nnc3c(SCC(=O)NCc4ccco4)ncnc32)cc1` has an inhibition of 11.9%.
With `COc1cccc(NC(=O)c2ccc3c(c2)N(CC(=O)N2CCCCC2)C(=O)C(C)(C)O3)c1` the inhibition was 1.3%.
Compound `COc1ccc(Nc2nc(N)nc(SCc3nnc(C)s3)n2)cc1` has an inhibition of -0.5%.
Compound `COc1ccccc1N1CCN(C(=O)CSc2nnc3n2C(C)(C)Cc2ccccc2-3)CC1` has an inhibition of 10.5%.
Work on `CC1=C(c2ccc(Cl)cc2)[N+](=O)C(C)(C)N1[O-]` yielded an inhibition of 20.3%.
In the case of `Cc1ccc(C(C(=O)NC2CCCCC2)N(CC2CCCO2)C(=O)CNC(=O)c2ccco2)cc1` (configuration not stated), the inhibition is reported as 2.7%.
For `CC(OC(=O)CNC(=O)c1ccc2c(c1)OCO2)C(=O)NCCC1=CCCCC1` (configuration not stated), the inhibition was 8.9%.
`CN(C)c1ccc(C(C(=O)NC(C)(C)C)N(C(=O)c2csnn2)C2CC2)cc1` (configuration not stated) gave an inhibition of 6.8%.
For `CC(c1nnc(SCC(=O)c2c(N)n(C)c(=O)n(C)c2=O)n1-c1ccc(Cl)cc1)N(C)C` (configuration not stated), the inhibition was 2.8%.
Compound `CC1CCCCN1CCNC(=O)C1CCN(S(=O)(=O)c2cccc3cccnc23)CC1` (configuration not stated) has an inhibition of 9.7%.
For `Cc1ccc(S(=O)c2ccc(C)cc2)cc1`, the inhibition was 4.1%.
`O=C(CC1CCCCC1)c1c(O)c2ccccc2oc1=O` gave an inhibition of 5%.
For `CCOC(=O)c1[nH]c(CSc2nnc(-c3ccncc3)n2CCOC)c(C(=O)OCC)c1C`, the inhibition was 10.1%.
`CC1CC=C2C(C#N)=C(N)C(C#N)(C#N)C(c3cccs3)C2C1` (configuration not stated) was tested, and the inhibition was 8.9%.
`CCc1ccc(Nc2cc(=O)n(C3CCCCC3)c(=O)[nH]2)cc1` was tested, and the inhibition was 11.3%.
Work on `COc1cccc(-c2cc(C(=O)NCc3ccc(Cl)cc3)no2)c1` yielded an inhibition of 8.1%.
`COc1ccc(S(=O)(=O)N2C3CCC2CC(NC(=O)C2CC2)C3)cc1` (configuration not stated) was tested, and the inhibition was 2%.
`Nc1nc(CN2CCN(Cc3ccc4c(c3)OCO4)CC2)nc(Nc2ccccc2)n1` gave an inhibition of 12.3%.
Compound `CC1(C)NC(=O)N(CC(O)COc2ccc(N3C(=O)c4ccccc4C3=O)cc2)C1=O` (configuration not stated) has an inhibition of 8.6%.
`COc1ccc(N2C(=O)CSC2c2ccc3c(c2)OCO3)cc1` (configuration not stated) showed an inhibition of 13.6%.
`CC(C)NS(=O)(=O)c1ccc(OCC(N)=O)c(Cl)c1` was tested, and the inhibition was 9.1%.
In the case of `Cc1cccc(NC(=O)CC(C)(C)C)c1`, the inhibition is reported as 8.8%.
`Cc1nc(CSc2nnc3scc(-c4ccccc4)n23)cs1` showed an inhibition of 6.4%.
Work on `CCCCCN=C(C)c1c(O)c2ccccc2oc1=O` yielded an inhibition of 7.3%.
For `CNc1oc(Cc2ccccc2)nc1S(=O)(=O)c1ccccc1`, the inhibition was 9.1%.
For `COC(=O)Nc1sc2c(c1C(N)=O)CCCCCC2`, the inhibition was 15.8%.
